Shown is part of a subset that was picked to be rich in hits.
TbREL1 primary: TbREL1 RNA ligase inhibitors, primary screen, biochemical, FRET fluorescence; actives 0.49% (n = 89,000); AID 1117264, 2014; TbREL1 RNA ligation; inhibition, % at 9.66 µM; RNA-editing ligase 1, mitochondrial (Trypanosoma brucei brucei), P86926;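 active = inhibition above the mean inhibition across all screened compounds plus 3 SD, cut at about 11% in these data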;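 note: 0% = plate median of test wells and 100% = NSC42067 control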
Target sequence (P86926 whole entry, looked up): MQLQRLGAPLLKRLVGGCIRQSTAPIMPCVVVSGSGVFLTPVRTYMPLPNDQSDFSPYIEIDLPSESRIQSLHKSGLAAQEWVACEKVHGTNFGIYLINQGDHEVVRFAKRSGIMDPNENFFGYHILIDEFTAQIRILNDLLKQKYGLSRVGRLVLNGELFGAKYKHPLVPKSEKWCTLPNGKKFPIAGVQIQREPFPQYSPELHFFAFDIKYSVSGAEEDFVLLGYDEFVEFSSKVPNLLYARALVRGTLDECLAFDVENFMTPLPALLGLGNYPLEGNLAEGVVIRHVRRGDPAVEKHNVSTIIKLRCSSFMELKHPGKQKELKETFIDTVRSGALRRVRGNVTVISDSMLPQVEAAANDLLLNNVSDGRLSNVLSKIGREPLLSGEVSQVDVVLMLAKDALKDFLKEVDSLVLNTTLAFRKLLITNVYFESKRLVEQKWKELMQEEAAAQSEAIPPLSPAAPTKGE
An asterisk follows results filed as active.

SMILES | TbREL1 primary
Cc1ccccc1OCC(O)CNC1CCC(NCC(O)COc2ccccc2C)CC1 (stereo not drawn) | 17.0*
O=C(NCc1ccccc1)O[C@@H]1CC[C@@]23CCCN2C(=O)CCC[C@H]3C1 | -4.5
COC(=O)[C@@]12C[C@@H](CC(=O)N3CCCC3)C(=O)N(Cc3ccccc3)C1=CCC(C)(C)C2 | -2.5
Cc1cccc(CN(C)CCc2ccccn2)c1 | 1.8
O=c1cc(-c2ccc(O)c(O)c2)oc2cc(O)c([C@@H]3O[C@H](CO)[C@@H](O)[C@H](O)[C@H]3O)c(O)c12 | 47.6*
CCOC(=O)[C@]12CCC=C1N(Cc1ccccc1)C(=O)[C@H](CC(=O)NCCC(C)C)C2 | -1.7
Cc1cccc(NC(=O)C2CCN(c3nnc(-n4cccc4)s3)CC2)c1C | -3.8
Cc1c(C(=O)N2CCc3ccccc32)cnn1C | 0.2
COc1ccc2oc(C(=O)OCC(=O)NC(=O)NC(C)C)c(C)c2c1 | -1.6
Cn1c(=O)c2c(c3ccccc31)OC(=O)CC2c1cccnc1 (stereo not drawn) | -1.4
COc1cc(N=c2ssnc2Cl)c(OC)cc1Cl | 1.7
Cc1cccc(C)c1NS(=O)(=O)c1ccc2c(c1)C(=O)c1ccccc1C2=O | 4.5
CC(C)C[C@H]1CNC(=S)N1CC1CCCN1C[C@H](CC(C)C)N1C[C@H](Cc2ccccc2)N(CC2CCCCCC2)C1=S (stereo partly drawn) | -4.0
CCOc1cc(/C=N/Nc2nc(N3CCCC3)nc(N3CCCC3)n2)ccc1O | -5.7
O=C1c2sc3nc4n(c(=O)c3c2CCC1Br)CCCCC4 (stereo not drawn) | 16.1*
N=c1n(CCO)c2ccccc2n1CCN1CCCCC1 | 5.5
C=CC(=O)Nc1ccc(N(C)c2ccnc(Nc3ccc(N4CCN(C)CC4)cc3)n2)cc1 | 11.7*
CCC(=O)NC1=C(NC(C)c2ccccc2)C(=O)c2ccccc2C1=O (stereo not drawn) | 0.1
O=C(c1ccccc1)c1cc2ccc(O)cc2oc1=O | 3.2
CC1CCN(C2CCN(S(=O)(=O)c3ccc(F)cc3)CC2)CC1 | 7.3
CC(=O)Oc1cc(C(=O)OCC(=O)NC23CC4CC(CC(C4)C2)C3)cc(OC(C)=O)c1OC(C)=O | 12.3*
CC1(C(=O)NCc2ccc(F)c(F)c2)Cc2c(-c3cccc(C(N)=O)c3)ccnc2O1 (stereo not drawn) | -5.7
COc1ccc(CC(N)c2csc(NC(=O)Nc3cccc(C(F)(F)F)c3)n2)cc1 (stereo not drawn) | 4.6
O=C(C1CCCCC1)N1CCCC(c2nc(-c3ccc(F)cc3)no2)C1 (stereo not drawn) | 3.2
CCC(C)n1c(NC(=O)c2ccccc2)c(C#N)c2nc3ccccc3nc21 (stereo not drawn) | 11.6*
SMILES | TbREL1 primary
O=C(CSc1nc2ccccc2c(=O)n1-c1ccccc1)Nc1ccc2c(c1)CCC2 | 1.0
Cc1ccc(S(=O)(=O)N2c3ccc(F)cc3C[C@H]2CSc2ccccc2)cc1 | 1.0
COc1ccc(C[C@@H]2CN3C(=NC[C@@H]3C)N2C[C@H](C)NC(=O)CCC2CCCCC2)cc1 | 6.1
Oc1cccc(C=NCc2ccccc2)c1O | 11.7*
Cc1occc1C(=O)NCc1nc(-c2ccc(Cl)cc2)no1 | 1.0
COc1cc(-c2oc3cc(O)cc(O)c3c(=O)c2O[C@@H]2O[C@H](COC3O[C@@H](C)[C@H](O)[C@@H](O)[C@H]3O)[C@@H](O)[C@H](O)[C@H]2O)ccc1O (stereo partly drawn) | -4.1
CCCc1nn(-c2cc(Cl)ccc2OC)c2c1C(=O)CC(C)(C)C2 | -3.5
O=[N+]([O-])c1ccc(Oc2ccc(S(=O)(=O)N3CCOCC3)cc2)cc1 | 0.5
O=C(O)c1ccccc1-c1ccccc1C(=O)Nc1cccc(Br)c1 | 11.1*
O=C(NNc1cc(N2CCCC2)nc(N2CCCC2)n1)c1ccc([N+](=O)[O-])cc1 | -4.9
COC(=O)C1=C(C)N(C)C(=NCc2cccc(C(F)(F)F)c2)NC1c1ccccc1C(F)(F)F (stereo not drawn) | 10.8
O=C(Nc1nc2c(s1)CCCC2)c1ccc(S(=O)(=O)N2CCCc3ccccc32)cc1 | 6.2
CC(C)C[C@@H]1CN=C(N)N1C[C@@H]1CCCN1C[C@@H](C(C)C)N1C[C@@H](Cc2ccccc2)N(CCCC2CCCC2)C1=N | 12.6*
CNc1nc(NCc2ccccc2)c2sccc2n1 | 5.2
CCCCCCCCCn1cc(C(C)=O)c(=O)[nH]c1=O | 18.5*
COc1cc(NC(=O)c2cc(C)on2)cc(C(=O)Nc2cccc(C(F)(F)F)c2)c1 | 7.3
O=c1c2ccccc2nc(-c2cccs2)n1-c1ccc2ccccc2c1 | 0.8
Nc1ccc2nc(-c3cccnc3)[nH]c2c1 | -0.3
C/C(=N\Nc1ccc(Cl)c(C(=O)O)c1)c1cccc([N+](=O)[O-])c1 | 2.1
COc1ccc(Cn2c(C)nc3c(c2=O)c2nc4ccccc4nc2n3Cc2ccco2)cc1 | 11.1*
C#CCOCCOCCOCCNc1nc(N2CCN(C(=O)[C@H]([C@@H](C)CC)n3cc(CCCCN)nn3)CC2)nc(N2CCN(C(=O)[C@H]([C@@H](C)CC)n3cc(CCCN=C(N)N)nn3)CC2)n1 | 10.5
COc1cc(CCCN2CCNC[C@@H]2CC2CCCCC2)cc(OC)c1OC | 1.5
O=C(OCC(=O)N1CCc2ccccc21)c1ccc(Br)o1 | -0.3
Cc1coc2c1c(C)cc1oc(=O)c(CC(=O)NCCCCCC(=O)O)c(C)c12 | -3.4
O=C(/C=C/c1cccc([N+](=O)[O-])c1)Nc1cc(C(=O)O)cc(C(=O)O)c1 | 1.6
SMILES | TbREL1 primary
CC(=O)c1cccc(NC(=O)C2(C)Cc3c(-c4cccc(C(N)=O)c4)ccnc3O2)c1 (stereo not drawn) | 3.0
COc1cccc2cc(C(=O)N3CCN(c4ccccc4F)CC3)c(=O)oc12 | 6.0
CCOc1cc(C)c(S(=O)(=O)Nc2ccc(F)cc2)cc1C | 1.3
COc1ccc(C(=O)Nc2cc(Cl)ccc2N2CCOCC2)cc1S(=O)(=O)N1CCOCC1 | -1.5
C=CCN=C1NC(c2ccc(C(F)(F)F)cc2)C(C(=O)OC)=C(C)N1Cc1ccccc1C(F)(F)F (stereo not drawn) | 9.7
CCOc1ccccc1OCCN1CCC(Cc2ccccc2)CC1 | 1.8
Cc1ccc(OCCNC(=O)/C=C/c2ccccc2)cc1 | -1.4
O=C(c1ccccc1-c1nc(-c2ccc(F)cc2)no1)N1CCCC1 | -0.8
COc1cc2c(C(=O)NCCN(C)C)cn(CC(C)C)c(=O)c2cc1OC | 1.4
C/C(=N\NC(=O)Cc1cc(=O)[nH][nH]1)c1ccc([N+](=O)[O-])cc1 | -4.4
COC(=O)C1=C(C)N(Cc2ccc(Cl)cc2)C(=S)NC1c1ccc(F)cc1 (stereo not drawn) | -4.9
Cc1ccc(CNC(=O)c2ccc(N3CCC4(CC3)CC(c3cccc(Br)c3)=NO4)c(NC(=O)c3c(Cl)cccc3Cl)c2)cc1 | 0.8
CCOc1cc(C(=O)OC(C)C(=O)Nc2ccc(S(N)(=O)=O)cc2)ccc1OCC(=O)N1CCOCC1 (stereo not drawn) | -0.8
CCCCn1c(N)c(N(CC(C)C)C(=O)c2cc3ccccc3cc2OC)c(=O)[nH]c1=O | 1.1
CCN(Cc1ccccc1)S(=O)(=O)c1ccc(S(=O)(=O)N2CCN(C)CC2)cc1 | 2.2
CC1CCC(C(C)C)C(OC(=O)Cn2c(-c3ccc(Br)cc3)[n+](C)c3ccccc32)C1 (stereo not drawn) | 9.2
CCCCCCCN1C=CC(=O)CC1 | -4.5
Nc1ccc2nc(-c3ccccn3)[nH]c2c1 | 0.2
C#CCOCCOCCOCCNc1nc(N2CCN(C(=O)[C@H]([C@@H](C)O)n3cc(CCCCN)nn3)CC2)nc(N2CCN(C(=O)[C@H]([C@@H](C)CC)n3cc(CCCN=C(N)N)nn3)CC2)n1 | 12.2*
Cc1ccc(C(C)C)c(OCCNS(C)(=O)=O)c1 | -2.4
CC(C)c1ccc(CNCc2ccccc2)cc1 | 1.9

Screening data (PubChem BioAssay)
